Test [1] in a line: qHTS assay to identify small molecule agonists of the peroxisome proliferator-activated receptor delta (PPARd) signaling pathway - cell viability counter screen (AID 743211). Also: nearly all actives have a fitted effect of over 55% in size. The gist of the method: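 Viability of GeneBLAzer PPARd UAS-bla HEK293H cells was assessed after 17 h compound incubation at 37C, using CellTiter-Glo reagent added after the reporter read and luminescence recorded 30 min later.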
For orientation: In qHTS, concentration-response curves come from the screen itself.

Test [2] in a line: qHTS assay to identify small molecule antagonists of the peroxisome proliferator-activated receptor delta (PPARd) signaling pathway - cell viability counter screen (AID 743213). Also: nearly all actives have a fitted effect of over 50% in size. In outline: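 Cytotoxicity counter screen: CellTiter-Glo luminescence read 30 min after addition, in the same wells as the reporter assay. There, PPARd UAS-bla HEK293H cells (3000/well) were treated 17 h at 37 C with compound and 300 nM L165041.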

Test [3] in a line: qHTS assay to identify small molecule agonists of the farnesoid-X-receptor (FXR) signaling pathway - cell viability counter screen (AID 743218). Also: nearly all actives have a fitted effect of over 45% in size. In outline: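 Same-well cytotoxicity check on FXR-UAS-bla HEK 293T cells: 5 h attachment, 16 h compound at 37 C, CellTiter-Glo luminescence read at room temperature after 30 min.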
Test [4] is described as follows: qHTS assay to identify small molecule antagonists of the farnesoid-X-receptor (FXR) signaling pathway - cell viability counter screen (AID 743221; active = well fitted cell-killing curve with a large enough effect in the repeat runs, not every such curve was filed as active; also: nearly all actives have a fitted effect of over 50% in size). In outline: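 Quantitative HTS of the Tox21 10K library run in parallel with the beta-lactamase reporter read. HEK 293T cells carrying a UAS-driven bla reporter got compound and 50 uM CDCA (final) for 16 h; ATP-based luminescence followed.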

In test [5] the target is Vitamin D3 receptor (Homo sapiens) (UniProt P11473). Nature of the test: qHTS assay to identify small molecule agonists of the vitamin D receptor (VDR) signaling pathway (AID 743222; calls by dose curve). In outline: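 Using LiveBLAzer B/G FRET detection, agonism was scored in VDR-bla cells exposed overnight (16 h, 37C) to DMSO-dissolved compounds; substrate incubation was 2 h at room temperature.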
Vitamin D3 receptor (Homo sapiens), sequence (P11473 whole entry, looked up): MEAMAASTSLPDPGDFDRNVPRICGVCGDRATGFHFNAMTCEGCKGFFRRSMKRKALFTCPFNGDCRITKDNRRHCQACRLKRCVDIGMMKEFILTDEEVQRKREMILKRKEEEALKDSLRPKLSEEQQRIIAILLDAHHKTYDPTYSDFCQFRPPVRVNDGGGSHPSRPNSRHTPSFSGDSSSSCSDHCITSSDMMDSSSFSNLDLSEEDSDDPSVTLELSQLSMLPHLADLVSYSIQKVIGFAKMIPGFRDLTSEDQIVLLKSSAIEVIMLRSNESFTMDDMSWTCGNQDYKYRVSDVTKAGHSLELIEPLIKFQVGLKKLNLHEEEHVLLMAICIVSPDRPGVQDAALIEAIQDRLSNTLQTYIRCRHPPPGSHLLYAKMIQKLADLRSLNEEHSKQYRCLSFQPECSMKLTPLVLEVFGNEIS

For test [6] the target is unchanged. Nature of the test: qHTS assay to identify small molecule antagonists of the vitamin D receptor (VDR) signaling pathway (AID 743223; active = well fitted inhibition curve with a large enough effect in the signal ratio in the repeat runs, not every such curve was filed as active; the % refers to the signal ratio). The gist of the method: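 Fluorescence from LiveBLAzer B/G FRET substrate, read after 2 h at room temperature, reflects beta-lactamase reporter activity in VDR-bla cells treated 16 h at 37C with compounds and agonist 1alpha,25-dihydroxyvitamin D3 (3 nM final).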

Test [7] is described as follows: qHTS assay to identify small molecule agonists of the vitamin D receptor (VDR) signaling pathway - cell viability counter screen (AID 743224). Also: series mostly up to about 63 µM; nearly all actives have a fitted effect of over 50% in size. In outline:
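Counter screen for cytotoxicity: VDR-bla cells at 2,000 cells/well, 16 h compound exposure, then CellTiter-Glo luminescence after the beta-lactamase measurement.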

Test [8] in a line: qHTS assay to identify small molecule antagonists of the vitamin D receptor (VDR) signaling pathway - cell viability counter screen (AID 743225). Also: nearly all actives have a fitted effect of over 50% in size. In outline: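 Cells (VDR-UAS-bla HEK 293T) are plated, rested 4 h at 37C, dosed with compound and 3 nM final 1-alpha,25-dihydroxy vitamin D3, and incubated 16 h. Viability is taken from CellTiter-Glo luminescence in the reporter wells.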

A short description of test [9]: qHTS assay to identify small molecule agonists of the NFkB signaling pathway (AID 1159509; active = well fitted curve in the direction sought with a large enough effect in the signal ratio in the repeat runs, not every such curve was filed as active; the % refers to the signal ratio; also: series mostly up to about 61 µM). In outline:
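Beta-lactamase reporter assay run in quantitative high-throughput format on an NF-kB-responsive ME-180 line, with 5 hr compound treatment and a FRET-based blue/green fluorescence readout.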

The nature of test [10]: qHTS assay to identify small molecule agonists of the NFkB signaling pathway - cell viability counter screen (AID 1159515; calls by dose curve; also: series mostly up to about 61 µM; nearly all actives have a fitted effect of over 55% in size). In outline: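 Counter screen run alongside the NFkB-bla agonist assay: ME-180 reporter cells exposed to compounds for 5 hr, then lysed with CellTiter-Glo in the same wells. Luminescence, read after 30 min, reflects viable cells.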
A short description of test [11]: qHTS assay to identify small molecule agonists of the endoplasmic reticulum stress response signaling pathway - cell viability counter screen (AID 1159517; calls by dose curve). The gist of the method:
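Steps: seed 1,500 ESRE-bla HeLa cells per well; incubate overnight at 37 C, 5% CO2; add compounds in DMSO for 5 hr; run FRET substrate 2 hr RT; add CellTiter-Glo, wait 30 min, read luminescence.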

Test [12] in a line: qHTS assay to identify small molecule antagonists of the retinoid-related orphan receptor gamma (ROR-gamma) signaling pathway - cell viability counter screen (AID 1159520). Also: nearly all actives have a fitted effect of over 50% in size. The gist of the method:
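Tet-on ROR gamma CHO cells were given compounds for 2 hr, then doxycycline hyclate at 1 uM final, and incubated 16 hr at 37 C. Viability was measured as ATP content by CellTiter-Glo luminescence.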

Test [13] concerns the target Nuclear receptor ROR-gamma (Homo sapiens) (UniProt P51449). The test is described as follows: qHTS assay to identify small molecule antagonists of the retinoid-related orphan receptor gamma (ROR-gamma) signaling pathway (AID 1159521; also: nearly all actives have a fitted effect of over 50% in size; also: potency is read from the fitted curve at half-maximal effect). In outline:
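RORγ antagonism is scored from reduced reporter luminescence in Tet-on CHO cells. Induction used 1 uM final doxycycline hyclate for 16 h at 37 C, following a 2 h compound exposure.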

Test [14] is described as follows: qHTS assay to identify small molecule agonists of the AP-1 signaling pathway (AID 1159526; calls by dose curve; also: potency is read from the fitted curve at half-maximal effect).
Test [15] has as its target Peroxisome proliferator-activated receptor delta (Homo sapiens) (UniProt Q03181). Nature of the test: qHTS assay to identify small molecule agonists of the peroxisome proliferator-activated receptor delta (PPARd) signaling pathway (AID 743212; calls by dose curve). In outline: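 Read-out: beta-lactamase FRET fluorescence after 2 h room-temperature incubation with LiveBLAzer B/G substrate. Cells were HEK293H carrying a UAS-bla reporter for PPARd, treated at 37 C with DMSO-dissolved compounds.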

For test [16] the target is unchanged. Nature of the test: qHTS assay to identify small molecule antagonists of the peroxisome proliferator-activated receptor delta (PPARd) signaling pathway (AID 743215; active = well fitted inhibition curve with a large enough effect in the signal ratio in the repeat runs, not every such curve was filed as active; the % refers to the signal ratio;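 also: cells stimulated with agonist L165041 at 300 nM final during compound exposure; series mostly up to about 62 µM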). In outline:
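Screen format: qHTS, antagonist mode. HEK293H PPARd-bla cells received compound and 300 nM L165041 (final), 17 h, 37 C. Beta-lactamase detected via FRET substrate fluorescence, 2 h, room temperature.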

Test [17] is described as follows: qHTS assay to identify small molecule agonists of the AP-1 signaling pathway - cell viability counter screen (AID 1159525; calls by dose curve; also: nearly all actives have a fitted effect of over 55% in size). In outline: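 Same-well cytotoxicity counter screen of the Tox21 10K library in ME-180 cells. The readout is ATP-dependent luminescence after 5 h compound treatment. Data are normalised to DMSO and tetra n-octyl ammonium bromide controls.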

For test [18], the target named is Bile acid receptor (Homo sapiens) (UniProt Q96RI1). The test is described as follows: qHTS assay to identify small molecule antagonists of the farnesoid-X-receptor (FXR) signaling pathway (AID 743217; active = well fitted inhibition curve with a large enough effect in the signal ratio in the repeat runs, not every such curve was filed as active; the % refers to the signal ratio). The gist of the method:
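Quantitative HTS, beta-lactamase reporter format: FXR-UAS-bla HEK 293T cells co-treated 16 h at 37 °C with compounds and 50 uM final chenodeoxycholic acid, then read by B/G FRET fluorescence.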

Values joined by “and” are separate entries in the source; they are usually repeats but may differ in a detail not shown here. Equal entries are not always repeated. Results filed as inconclusive are left out. Active and inactive are the calls of the source. Unless noted, calls follow the shape of the dose curve; as a rule, active = well fitted curve in the direction sought with a large enough effect in the repeat runs; inconclusive = weak or mixed curves; inactive = no such curve, though single readings can be large; an effect the other way counts as inactive or inconclusive.

Bile acid receptor (Homo sapiens), sequence (Q96RI1 whole entry, looked up): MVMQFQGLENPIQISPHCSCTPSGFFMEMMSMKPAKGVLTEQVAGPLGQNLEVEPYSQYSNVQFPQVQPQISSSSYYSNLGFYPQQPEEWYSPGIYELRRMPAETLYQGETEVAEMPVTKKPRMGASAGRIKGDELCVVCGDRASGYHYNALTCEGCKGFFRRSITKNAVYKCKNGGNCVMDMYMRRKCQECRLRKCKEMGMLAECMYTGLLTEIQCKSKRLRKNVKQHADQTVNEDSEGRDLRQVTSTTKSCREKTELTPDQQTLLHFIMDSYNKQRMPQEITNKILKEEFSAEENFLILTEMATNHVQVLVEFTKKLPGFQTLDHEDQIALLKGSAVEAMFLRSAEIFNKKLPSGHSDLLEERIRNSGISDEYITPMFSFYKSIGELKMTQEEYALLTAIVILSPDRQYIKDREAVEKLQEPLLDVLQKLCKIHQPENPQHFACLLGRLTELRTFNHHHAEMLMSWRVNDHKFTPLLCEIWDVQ
Peroxisome proliferator-activated receptor delta (Homo sapiens), sequence (Q03181 whole entry, looked up): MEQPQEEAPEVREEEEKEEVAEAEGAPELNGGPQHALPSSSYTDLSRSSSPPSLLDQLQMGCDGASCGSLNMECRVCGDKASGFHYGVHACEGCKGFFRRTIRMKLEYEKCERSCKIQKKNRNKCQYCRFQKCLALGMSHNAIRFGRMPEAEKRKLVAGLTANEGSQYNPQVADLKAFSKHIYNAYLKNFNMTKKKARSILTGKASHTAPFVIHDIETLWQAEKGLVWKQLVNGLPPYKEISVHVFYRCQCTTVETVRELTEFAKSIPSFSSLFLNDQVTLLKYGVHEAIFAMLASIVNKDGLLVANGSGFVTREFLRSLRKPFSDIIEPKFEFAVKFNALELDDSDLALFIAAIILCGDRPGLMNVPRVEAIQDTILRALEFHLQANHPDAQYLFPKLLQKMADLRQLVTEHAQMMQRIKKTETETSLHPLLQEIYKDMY

Take `CC1(C)O[C@@H]2[C@@H](CO[C@@]3(COS(N)(=O)=O)OC(C)(C)O[C@@H]23)O1`: the Potency entry in [1], in [2], in [3], in test [6], in [7] and in test [11] was “inactive” in each case. In addition, the Potency entry in test [13] and in test [14] was “inactive” each time. The call in test [4], in test [5], in test [8], in test [9], in test [10] and in test [12] was inactive.

As to `CCCCOCCOCCOC(C)=O`, the Potency result in [1], in test [2], in test [3], in test [6], in [7] and in test [11] was “inactive” each time. The Potency entry in test [13] and in [14] was “inactive” in each case. The molecule was classed as inactive in test [15], in [16], in test [4], in [5], in test [8] and in test [9]. Besides, the molecule was called inactive in test [10] and in test [12].

Turning to `C1CNCCN1`, the Potency entry in test [1], in test [2], in [3], in test [6], in [7] and in [11] was “inactive” throughout. The Potency entry in test [13] and in [14] was “inactive” throughout. Also, the outcome in test [4], in test [5], in [8], in test [9], in [10] and in test [12] was inactive. Besides, in [17], the outcome was inactive.

Consider `CCN1CCCC1=O`, for which the Potency result in test [1], in test [2], in test [18], in test [3], in test [6] and in test [7] was “inactive” throughout. The Potency entry in [11], in test [13] and in [14] was “inactive” in each case. The outcome in test [4], in test [5], in test [8], in [9], in test [10] and in [12] was inactive.

With `CC(=O)/C=C/C1=C(C)CCCC1(C)C`, the Potency result in [1], in [2], in [18], in [3], in test [6] and in test [7] was “inactive” throughout. For the same molecule, the Potency entry in [11], in [13] and in test [14] was “inactive” each time. Moreover, the molecule was called inactive in [4], in test [5], in test [8], in test [10] and in test [12].

As for `COc1cc2c(c(OC)c1OC)-c1ccc(OC)c(=O)cc1[C@@H](NC(C)=O)CC2`, the Potency entry in test [1], in test [2], in test [3], in test [7] and in [11] was “inactive” in each case. The molecule was called inactive in test [4], in [5], in test [8], in [9], in [10] and in test [12]. Besides, the Potency in test [13] is 538 nM (active) and 686 nM (active) and 37.6 nM (active); in test [14], 172 nM (active).

Regarding `Cc1cccc(Nc2cc(Cl)nc(SCC(=O)O)n2)c1C`, the Potency entry in [1], in test [2], in [3], in test [6], in [7] and in test [11] was “inactive” throughout. For the same molecule, the Potency entry in [13] and in test [14] was “inactive” each time. For the same molecule, the outcome in test [4], in [5], in test [8], in test [9], in test [10] and in test [12] was inactive.

On to `COc1cc(O)c(C(=O)c2ccccc2)cc1S(=O)(=O)O`, for which the Potency entry in test [1], in test [2], in test [18], in test [3], in [6] and in [7] was “inactive” each time. In addition, the Potency entry in [11], in test [13] and in test [14] was “inactive” throughout. Further, the call in test [15], in test [16], in test [4], in test [5], in test [8] and in test [9] was inactive. Further, the molecule was classed as inactive in test [10] and in test [12].

The values above are taken from PubChem BioAssay (Tox21).
